Laboratory results reported in PubChem BioAssay (NCI).
The panel holds about 83,000 compounds, 20% with a hit somewhere; the sample as a whole holds those more often.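 Activity criterion: percent growth below 10, measured after cells in 96-well plates were exposed to a single compound concentration for 48 hours.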 Values without a mark were called inactive. Calls of active or inactive are those of the source.

system: HL-60(TB) leukemia; experiment: NCI-60 one-dose screen, 48 h (100 = growth as untreated, 0 = no growth, -100 = all killed); conditions: 10 µM unless noted

Row | Compound | growth
1 | C[C@@H]1C(=O)N(C[C@H](Cc2ccccc2)NC(=O)OCc2ccccc2)[C@]1(Cc1ccccc1)C(=O)OC(C)(C)C | 81.5%
2 | COc1ccc2nc3cc(Cl)ccc3c(Nc3cc(C(C)C)c(O)cc3C)c2c1 | 7.64% (active)
3 | C=CC(COC(c1ccccc1)(c1ccccc1)c1ccccc1)N(CC)CC (stereo not given) | 48.1%
4 | O=C1/C(=C\c2ccco2)SC(=S)N1CCc1ccc(O)cc1 | 76.3%
5 | CC(=O)C(=Cc1ccc(C=C(C(C)=O)C(C)=O)cc1)C(C)=O | 7.08% (active)
6 | O=C(/C=C/c1ccco1)Nc1ncc(Cc2cc(Cl)ccc2Cl)s1 | -50% (active)
7 | Brc1cccc(-c2cc(-c3ccc4nccnc4c3)[nH]n2)c1 | 14.9% [25 µM]
8 | O=C(O)c1cccc([N+](=O)[O-])c1 | 107%
9 | CCCCN(CCCC)CCCn1c(-c2ccccc2)ccc1-c1ccccc1 | 61.6%
10 | N#CC(=C1C=CC(=NO)C=C1)c1ccccc1 | 4.88% (active)
11 | Cc1c(O)cc(-c2cnc(N/N=C\c3ccc(Cl)cc3)s2)c(O)c1C | -3.05% (active)
12 | CCO/C=C1\SC(=S)N(c2cccc(O)c2)C1=O | 100%
13 | COc1ccc(-c2cnnc3c(-c4cccc(C(F)(F)F)c4)cnn23)cc1 | 60.2%
14 | CCCCC[C@H](O)C/C=C1/C(=O)C=C[C@@H]1C/C=C\CCCC(=O)O | 90.7%
15 | CC(=O)Cc1nsc(NC(=O)c2cc(-c3cc(Cl)ccc3Cl)oc2C)n1 | 94.3%
16 | Cn1cc(-c2csc(-c3cn(CCN)c4ccccc34)n2)c2cccnc21 | 26.5%
17 | COc1cc(/C=C2\CN(C(=O)CCN3CCC(=NO)CC3)C/C(=C\c3cc(OC)c(OC)c(OC)c3)C2=O)cc(OC)c1OC | -27.9% (active)
18 | COc1ccccc1OCC(=O)Nc1sc2c(c1C(N)=O)CCC2 | 50.1%
19 | CC(=O)OC1CCC2(C)C(CCC3C4CC=C(C(C)=O)C4(C)OC(=O)CC32)C1 (stereo not given) | -39.8% (active)
20 | Cn1cc(-c2csc(-c3cn(C)c4ccc(F)cc34)n2)c2cnccc21 | -44.8% (active)

Row | Compound | growth
21 | CCN(CC)c1ccc(/C=N\NC(=O)c2cccc(Nc3ccnc(C(F)(F)F)c3)c2)c(O)c1 | 69.2%
22 | CC(C)(C)c1ccc([I+]c2ccc(C(C)(C)C)cc2)cc1 | -38.7% (active)
23 | N#Cc1ccc(O)c(C2=NCC(c3ccc(-c4ccccc4)cc3)O2)c1 (stereo not given) | -17.3% (active)
24 | CC(=S)NC(=O)C(=O)/C=C1/NC(=O)C(=O)S1 | 104%
25 | c1cc2c(cc1-c1cnc3nonc3n1)OCO2 | 0.978% (active)
26 | CCCC(=O)NNc1[nH]c(-c2ccc(OC)cc2)cc1C(=O)OCC | -27.7% (active)
27 | COC(=O)c1cc2c3c(cc(O)c2[nH]1)N(C(=O)C1Cc2cc(OC)c(OC)c(OC)c2N1)CC3CCl (stereo not given) | -5.77% (active)
28 | O=CNc1cc(Cl)cc(Cl)c1 | 93.2%
29 | O=[N+]([O-])c1cccc(N=Cc2ccccc2)c1 | 106%
30 | Cc1cnc(NC(=O)C(Cc2ccccc2)NC(=O)c2ccccc2)s1 (stereo not given) | 38.7%
31 | Cc1ccc(S(=O)(=O)NC(CCC(=O)Nc2ccc(Cl)cc2)C(=O)Nc2ccc(Cl)cc2)cc1 (stereo not given) | 24.1%
32 | COc1ccc(C(=O)C/C(=C\c2ccc(O)c(OC)c2)C(=O)NN)cc1 | 66.4%
33 | Cc1ccnc2c(OCc3ccccc3)cccc12 | 111%
34 | COc1ccc(/C(C)=C(\c2ccc(OCCN3CCOCC3)cc2)c2ccc(OC(=O)C3CCCCC3)cc2)cc1 | 126%
35 | c1ccc2cc(Cn3c(-c4cccc5ccccc45)[n+](Cc4ccc5ccccc5c4)c4c5ccccc5c5ccccc5c43)ccc2c1 | -54.6% (active)
36 | COc1ccc(-n2cc(-c3ccc(Cl)c(Cl)c3)[nH]c2=O)cc1OC | 179%
37 | CN1C(=O)N(C)C2Nn3c(s/c(=C4\C(=O)N(CCc5ccccc5)c5ccccc54)c3=O)=NC21 (stereo not given) | 56.9%
38 | Cc1ccc(-c2csc(/N=C3\C(=O)Nc4ccccc43)n2)cc1 | -48% (active)
39 | Nc1ncc(-c2cnn(C3CCNCC3)c2)cc1-c1nc2ccccc2o1 | -55.5% (active)
40 | CCOC(=O)C(CCC1=NC(C)(C)CC(C)O1)C(=O)OCC (stereo not given) | 56.4%
